Measurements published in PubChem BioAssay.
Active and inactive are the calls of the source. Unless noted, how the calls were made is not given here.

Experiments:
[1] = A549 cell viability effects, profiling panel, calcein-AM fluorescence, 48 h, basal (AID 1162); conditions: higher = more signal; further: test concentration not given here
[2] = adipocyte viability effects, profiling panel, cell-based, 3T3-L1 adipocytes, calcein-AM fluorescence, 48 h, basal (AID 1163); conditions: 3T3-L1 adipocytes viability, higher = more signal; further: test concentration not given here
[3] = HepG2 cell viability effects, profiling panel, calcein-AM fluorescence, 48 h, basal (AID 1164); conditions: higher = more signal; further: test concentration not given here
[4] = MM1S cell viability effects, profiling panel, calcein-AM fluorescence, 48 h, basal (AID 1165); conditions: higher = more signal;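 further: viability of MM1S multiple myeloma cells under basal unstimulated conditions; test concentration not given here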
[5] = basal RPMI8226 viability, no added stimulus, profiling panel, cell-based, calcein-AM fluorescence, 48 h, PK04 Diversity Set (AID 1166); conditions: RPMI8226 myeloma viability, higher = more signal;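 further: cells grown under basal conditions without added stimulus; test concentration not given here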
[6] = basal HepG2 mitochondrial membrane potential changes, profiling panel, cell-based, JC-1 fluorescence, 24 h, 100 nL compound (AID 1167); conditions: higher = more signal; further: test concentration not given here
[7] = basal 3T3-L1 adipocyte mitochondrial potential changes, profiling panel, cell-based, JC-1 fluorescence, 3T3-L1 adipocytes, 24 h, 100 nL compound (AID 1168); conditions: JC-1 mitochondrial fluorescence, higher = more signal, called active from +8 up or from −8 down; further: test concentration not given here
[8] = basal RPMI8226 mitochondrial membrane potential changes, profiling panel, cell-based, JC-1 fluorescence, 24 h, 100 nL compound (AID 1169); conditions: RPMI8226 myeloma, JC-1 mitochondrial potential fluorescence, higher = more signal; further: test concentration not given here
[9] = basal MM1S mitochondrial membrane potential changes, profiling panel, cell-based, JC-1 fluorescence, 24 h, 100 nL compound (AID 1170); conditions: higher = more signal; further: test concentration not given here
[10] = A549 lung cancer cell viability effects, profiling panel, resazurin fluorescence, 24 h, PK04 Diversity Set (AID 1171); conditions: higher = more signal, called active from +8 up or from −8 down; further: test concentration not given here
[11] = HepG2 liver cancer cell viability effects, profiling panel, resazurin fluorescence, 24 h, PK04 Diversity Set (AID 1172); conditions: higher = more signal; further: test concentration not given here
[12] = basal S. cerevisiae growth modulation, no modifier, primary screen, OD600, strain BY4716, 24 h, basal condition (AID 1173); conditions: OD600, 24 h, higher = more signal, called active from +8 up or from −8 down
[13] = MM1S myeloma cell viability, profiling panel, resazurin fluorescence, basal, 24 h, PK04 Diversity Set (AID 1174); conditions: higher = more signal, called active from +8 up or from −8 down;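 further: MM1S multiple myeloma cell line; test concentration not given here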
[14] = molecular target: Dihydroorotate dehydrogenase (quinone), mitochondrial (Plasmodium falciparum (isolate 3D7)) (UniProt Q08210); assay: PfDHODH enzyme inhibitors, primary screen, biochemical, C-terminal His tag, absorbance 600 nm (AID 1175); conditions: DCIP absorbance 600 nm, higher = more signal, called active from +8 up or from −8 down;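 further: recombinant parasite enzyme with a five histidine tag at its C terminus; test concentration not given here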
[15] = P. aeruginosa biofilm formation inhibitors, primary screen, strain PAO1, LB-PBS medium, absorbance 600 nm (AID 1176); further: test concentration not given here; conditions: P. aeruginosa PAO1 growth/biofilm, A600, 12 h; higher = more signal
[16] = S. cerevisiae RM11-1a growth modifiers, primary screen, strain RM11-1a, OD600, basal, 24 h (AID 1177); conditions: OD600, 24 h, higher = more signal, called active from +8 up or from −8 down;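 further: cultures grown under basal conditions with no added stressor; test concentration not given here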
[17] = E. coli acrAB mutant growth effects, primary screen, E. coli filamentation inducers, strain DRC39, OD650, 24 h (AID 1178); conditions: higher = more signal, called active from +8 up or from −8 down;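 further: growth measured as culture turbidity by optical density at 650 nm; test concentration not given here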
[18] = E. coli acrAB mutant growth effects, primary screen, E. coli filamentation inducers, strain DRC39, OD650, 48 h (AID 1179);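 further: screen aims at cell division blockers that make cells filament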; conditions: E. coli DRC39 delta-acrAB growth, higher = more signal, called active from +8 up or from −8 down
[19] = RPMI8226 myeloma cell viability, profiling panel, resazurin fluorescence, basal, 24 h, PK04 Diversity Set (AID 1180); conditions: higher = more signal;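 further: RPMI8826 multiple myeloma cell line at 5000 cells per well; test concentration not given here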
[20] = molecular target: E3 ubiquitin-protein ligase XIAP (Homo sapiens) (UniProt P98170); assay: XIAP binders, primary screen, biophysical, small-molecule microarray, fluorescence 635 nm (AID 1181); conditions: small-molecule microarray binding, higher = more signal;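 further: score merges 667 nm emission and signal to noise over triplicate slides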
Sequence of E3 ubiquitin-protein ligase XIAP (Homo sapiens) (P98170 whole entry, looked up): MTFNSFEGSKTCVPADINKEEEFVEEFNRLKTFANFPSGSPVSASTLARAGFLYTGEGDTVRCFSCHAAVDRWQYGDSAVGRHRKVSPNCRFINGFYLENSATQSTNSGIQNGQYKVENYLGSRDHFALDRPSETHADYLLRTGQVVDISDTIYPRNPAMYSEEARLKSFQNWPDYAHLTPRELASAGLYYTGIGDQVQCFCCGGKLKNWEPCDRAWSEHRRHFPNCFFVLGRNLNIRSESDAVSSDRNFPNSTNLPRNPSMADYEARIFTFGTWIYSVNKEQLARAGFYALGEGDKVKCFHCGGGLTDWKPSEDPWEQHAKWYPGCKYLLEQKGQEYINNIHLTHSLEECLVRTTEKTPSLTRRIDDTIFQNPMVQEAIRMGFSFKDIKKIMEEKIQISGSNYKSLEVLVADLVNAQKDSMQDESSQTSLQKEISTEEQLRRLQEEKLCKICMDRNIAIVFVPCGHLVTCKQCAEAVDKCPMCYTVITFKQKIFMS

Sequence of Dihydroorotate dehydrogenase (quinone), mitochondrial (Plasmodium falciparum (isolate 3D7)) (Q08210 whole entry, looked up): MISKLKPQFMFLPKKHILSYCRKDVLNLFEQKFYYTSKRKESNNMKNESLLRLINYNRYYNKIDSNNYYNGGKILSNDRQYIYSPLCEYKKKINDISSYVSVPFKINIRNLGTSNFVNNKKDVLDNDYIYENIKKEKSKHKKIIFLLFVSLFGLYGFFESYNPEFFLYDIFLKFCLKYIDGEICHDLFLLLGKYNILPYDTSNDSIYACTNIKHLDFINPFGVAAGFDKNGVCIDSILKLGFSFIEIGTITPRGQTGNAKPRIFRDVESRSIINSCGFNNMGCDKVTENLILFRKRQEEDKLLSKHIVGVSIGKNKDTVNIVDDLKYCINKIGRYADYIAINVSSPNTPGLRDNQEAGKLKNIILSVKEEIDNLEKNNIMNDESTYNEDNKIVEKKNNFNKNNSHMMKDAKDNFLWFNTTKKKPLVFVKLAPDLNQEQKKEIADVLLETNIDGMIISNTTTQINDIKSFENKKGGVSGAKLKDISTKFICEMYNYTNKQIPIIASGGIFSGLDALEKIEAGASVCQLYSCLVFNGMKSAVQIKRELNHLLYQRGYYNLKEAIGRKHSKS

Row | SMILES | z-score [1] | z-score [2] | z-score [3] | z-score [4] | z-score [5] | z-score [6] | z-score [7] | z-score [8] | z-score [9] | z-score [10] | z-score [11] | z-score [12] | z-score [13] | composite z-score [14] | z-score [15] | z-score [16] | z-score [17] | z-score [18] | z-score [19] | composite z-score [20]
1 | COCCCNC(=O)[C@@H]1c2ccccc2C(=O)N(Cc2ccccc2)[C@H]1c1ccc(CO)cc1 | 0.273 | 0.803 | 0.601 | 0.239 | 0.437 | 1.1 | -0.0918 (inactive) | 0.163 | 0.282 | 0.45 (inactive) | 0.0319 | -0.141 (inactive) | 0.0771 (inactive) | -0.62 (inactive) | 0.0993 (inactive) | -0.575 (inactive) | 0.38 (inactive) | 0.0879 (inactive) | 0.279 | -0.0663
2 | O=C(CS)NCCCCCNC(=O)[C@@H]1C[C@@H]2C(=O)NCC(=O)N2[C@@H]1c1ccc(O)cc1 | 0.347 | 0.136 | -1.19 | -0.403 | -0.727 | 1.14 | -0.00814 (inactive) | 0.852 | 0.158 | -1.31 (inactive) | -0.701 | 0.272 (inactive) | -1.06 (inactive) | 0.424 (inactive) | 1.5 (inactive) | -0.0231 (inactive) | -0.401 (inactive) | -1.04 (inactive) | -0.492 | -0.0536
3 | COc1ccc(C(=O)Nc2cccc(CN3C(=O)[C@]4(O[C@H](CCn5cc(CCO)nn5)[C@@H]([Si](C)(C)c5ccc(OC)cc5)[C@@H]4C)c4ccccc43)c2)cc1 | -3.46 | -0.42 | -4.63 | -2.47 | -4.35 | -2.18 | 1.51 (inactive) | -0.46 | -2.05 | -6 (inactive) | -6.31 | -7.34 (inactive) | -9.11 (active) | 2.2 (inactive) | 1.12 (inactive) | 4 (inactive) | 0.216 (inactive) | -0.883 (inactive) | -6.19 | -0.173
4 | COc1ccccc1CN1C(=O)c2ccccc2[C@@]2(Cc3ccccc3N(CCCN(C)C)C2=O)[C@@H]1c1ccc(CO)cc1 | -0.733 | 1.31 | -0.655 | 0.229 | -0.0261 | 0.511 | -0.459 (inactive) | 0.00572 | -0.343 | -0.483 (inactive) | -0.434 | 0.259 (inactive) | 1.17 (inactive) | -19.5 (active) | 0.282 (inactive) | -0.746 (inactive) | 1.28 (inactive) | 0.468 (inactive) | 0.723 | -0.113
5 | CC(C)[C@@H](C(=O)O)n1cc(C2(O)CCCCC2)nn1 | 0.566 | 1.51 | -0.294 | 0.248 | 0.215 | 0.727 | 0.639 (inactive) | -0.302 | -0.394 | 0.194 (inactive) | 0.853 | -1.45 (inactive) | 0.979 (inactive) | -0.549 (inactive) | 0.313 (inactive) | -0.513 (inactive) | 0.738 (inactive) | -0.195 (inactive) | 0.354 | 0.0077
6 | COCCCNC(=O)[C@@]1(Sc2ccc(C)cc2)CC(=O)N(Cc2ccccc2Cl)[C@@H]1c1ccc(CO)cc1 | 0.102 | 0.381 | -0.646 | 0.661 | -0.218 | -0.627 | -0.554 (inactive) | 0.118 | -2.29 | 1.76 (inactive) | 0.683 | -0.209 (inactive) | 0.306 (inactive) | -1.08 (inactive) | 0.366 (inactive) | -0.964 (inactive) | 1.08 (inactive) | 0.709 (inactive) | 0.761 | 0.145
7 | O=C1[C@H]2C=C(Br)[C@H](C[C@@H]2OCCCCCCO)[C@@]12CO2 | -0.141 | -0.572 | -0.339 | -1.04 | 0.206 | -1.59 | -0.253 (inactive) | -0.601 | -0.0629 | -0.247 (inactive) | -0.629 | -1.3 (inactive) | -1.43 (inactive) | 0.571 (inactive) | 0.756 (inactive) | 0.414 (inactive) | -0.748 (inactive) | -0.602 (inactive) | -0.899 | -0.395
8 | CC#CC(=O)Oc1ccc(Br)cc1C=CC(=O)OCC | -2.1 | -1.04 | -2.88 | -3.18 | -4.08 | -1.65 | -0.315 (inactive) | -0.583 | -1.84 | -0.685 (inactive) | -0.0419 | -14.7 (active) | -2.38 (inactive) | -0.632 (inactive) | 0.312 (inactive) | -10.6 (active) | -0.0142 (inactive) | -1.01 (inactive) | -3 | 1.25
9 | COCC(=C=CC[C@@H](O)c1ccc(OCCO)cc1)C[C@@H](O)c1ccccn1 | -0.583 | -0.936 | -0.239 | -0.149 | -0.349 | -0.964 | -0.522 (inactive) | 0.375 | -0.719 | 0.192 (inactive) | -0.495 | -0.58 (inactive) | -0.46 (inactive) | -2.5 (inactive) | 1.05 (inactive) | -0.0975 (inactive) | 0.0525 (inactive) | 0.0639 (inactive) | -0.104 | 0.0785
